# Results from PubChem BioAssay (NCI).
# About 79,000 compounds went through this panel and 15% of them were active in at least one assay; those are over-represented in the sample as a whole. Values without a mark were called inactive. Active and inactive are the calls of the source. No stated cut-off is given here; in the data, active means growth inhibition above about 70%; inactive means the rest.
# Legend:
# [1] = NCI Yeast Anticancer Drug Screen. Data for the rad52 strain (AID 147);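 further: 0% = growth of vehicle-treated control cultures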; conditions: S. cerevisiae rad52 mutant growth inhibition, active compounds read high
# Procedure, shortened: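 Inhibition of yeast growth, referenced to vehicle controls, was the measured output for a strain with defective DNA damage repair.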
# [2] = NCI Yeast Anticancer Drug Screen. Data for the wt1 strain (AID 149);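 further: 0% = growth of vehicle-treated wt1 cultures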; conditions: S. cerevisiae wt1 strain (SPY 50644) growth inhibition, active compounds read high
# Procedure, shortened: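 The wt1 strain was treated with compounds, and growth was compared with vehicle-treated cultures to give inhibition.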
# [3] = NCI Yeast Anticancer Drug Screen. Data for the rad50EPP+ strain (AID 151);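 further: 0% = growth of vehicle-treated control cultures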; conditions: S. cerevisiae rad50 mutant strain, active compounds read high
# Procedure, shortened: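 Genetically defined yeast (rad50EPP+, DNA damage repair alteration) is grown with compound, and inhibition of growth is expressed relative to vehicle-treated controls.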
# [4] = NCI Yeast Anticancer Drug Screen. Data for the rad50 strain (AID 155);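 further: 0% = growth of vehicle-only cultures of the same strain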; conditions: S. cerevisiae rad50 strain growth inhibition, active compounds read high
# Procedure, shortened: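 Cells are treated with compound, grown, and their growth is then scored against vehicle-only cultures of the same repair-deficient yeast strain.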
# [5] = NCI Yeast Anticancer Drug Screen. Data for the mec2-1 strain (AID 157); conditions: S. cerevisiae mec2-1 strain, active compounds read high
# Procedure, shortened: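 Each compound was tested on mec2-1 yeast, a strain altered in DNA damage repair or cell cycle control. Growth inhibition is reported relative to vehicle.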
# [6] = NCI Yeast Anticancer Drug Screen. Data for the rad14 strain (AID 159);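 further: 0% = growth of vehicle-treated control cultures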; conditions: S. cerevisiae rad14 strain growth inhibition, active compounds read high
# Procedure, shortened: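 Readout: yeast growth inhibition, referenced to vehicle-only cultures. Strain bears a defined alteration in DNA damage repair.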
# [7] = NCI Yeast Anticancer Drug Screen. Data for the sgs1 mgt1 strain (AID 161);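 further: 0% = growth of cultures given vehicle only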; conditions: S. cerevisiae sgs1 mgt1 strain, active compounds read high
# Procedure, shortened: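 Test agents were incubated with a DNA-repair-mutant yeast strain. Growth was then read and compared against vehicle-treated controls.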
# [8] = NCI Yeast Anticancer Drug Screen. Data for the CLN2oe strain (AID 163);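 further: 0% = growth of vehicle-only control cultures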; conditions: S. cerevisiae CLN2oe strain, active compounds read high
# Procedure, shortened: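 First, the altered yeast strain was treated with each compound; second, its growth was measured; finally, inhibition was derived by comparison with vehicle controls.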
# [9] = NCI Yeast Anticancer Drug Screen. Data for the cln2 rad14 strain (AID 165);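 further: 0% = growth equal to vehicle treated cultures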; conditions: S. cerevisiae cln2 rad14 strain, active compounds read high
# Procedure, shortened: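 Test compounds were added to cln2 rad14 yeast cultures; inhibition of growth was then determined by comparison with vehicle treatment.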
# [10] = NCI Yeast Anticancer Drug Screen. Data for the bub3 strain (AID 167); conditions: S. cerevisiae bub3 mutant strain, active compounds read high
# Procedure, shortened: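 Part of a panel of yeast mutants defective in DNA damage repair or cell cycle regulation. Each strain is grown with compound, and inhibition is calculated relative to solvent-treated cultures.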
# [11] = NCI Yeast Anticancer Drug Screen. Data for the wt2 strain (AID 169);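 further: 0% = growth of vehicle-treated yeast cultures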; conditions: S. cerevisiae wt2 strain growth inhibition, active compounds read high
# Procedure, shortened: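 The panel's yeast strains carry defined changes in DNA repair or cell cycle genes. Each strain is grown with compound, and growth loss is scored relative to vehicle.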
# [12] = NCI Yeast Anticancer Drug Screen. Data for the mlh1 strain (AID 171);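 further: 0% = growth of vehicle-treated control cultures of the same strain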; conditions: S. cerevisiae mlh1 strain growth inhibition, active compounds read high
# Procedure, shortened: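 Inhibition values reflect reduced yeast growth in the presence of compound, referenced to vehicle controls, using a strain chosen for its alteration in DNA repair or cell cycle control.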
# [13] = NCI Yeast Anticancer Drug Screen. Data for the sgs1 strain (AID 173);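 further: 0% = growth of vehicle-only control cultures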; conditions: S. cerevisiae sgs1 mutant, active compounds read high
# Procedure, shortened: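 Vehicle-treated cultures served as reference for growth inhibition of a yeast strain altered in DNA damage repair or cell cycle control after compound exposure.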
# [14] = NCI Yeast Anticancer Drug Screen. Data for the mlh1 rad18 strain (AID 175); conditions: S. cerevisiae mlh1 rad18 strain growth inhibition, active compounds read high
# Procedure, shortened: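 Inhibition values reflect reduced growth of mutant yeast versus vehicle-treated controls following compound exposure; the mutations affect DNA damage repair.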
# [15] = NCI Yeast Anticancer Drug Screen. Data for the rad18 strain (AID 177); conditions: S. cerevisiae rad18 mutant growth inhibition, active compounds read high
# Procedure, shortened: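 Steps: expose repair-mutant yeast to compound; measure growth; express as inhibition relative to vehicle control.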
# [16] = at 5.0 µM (retest, dose inferred, filed as 0.5)
# [17] = at 50.0 µM (retest, dose inferred, filed as 5.0)
smiles,measurement,setting,value
CCC(NC(C)c1ccccc1)C(=O)c1ccc(OCc2ccccc2)c(OCc2ccccc2)c1 (stereo unspecified),growth inhibition,[1]; at 1.2 µM,0%
same,growth inhibition,[1]; at 3.7 µM,7%
same,growth inhibition,[1]; at 11.0 µM,0%
same,growth inhibition,[1]; at 33.0 µM,6%
same,growth inhibition,[1]; at 100.0 µM,-18%
same,growth inhibition,[2]; at 1.2 µM,22%
same,growth inhibition,[2]; at 3.7 µM,18%
same,growth inhibition,[2]; at 11.0 µM,6%
same,growth inhibition,[2]; at 33.0 µM,2%
same,growth inhibition,[2]; at 100.0 µM,-15%
same,growth inhibition,[3]; at 1.2 µM,8%
same,growth inhibition,[3]; at 3.7 µM,7%
same,growth inhibition,[3]; at 11.0 µM,10%
same,growth inhibition,[3]; at 33.0 µM,24%
same,growth inhibition,[3]; at 100.0 µM,43%
same,growth inhibition,[4]; at 1.2 µM,-8%
same,growth inhibition,[4]; at 3.7 µM,9%
same,growth inhibition,[4]; [16],11%
same,growth inhibition,[4]; at 11.0 µM,22%
same,growth inhibition,[4]; at 33.0 µM,14%
same,growth inhibition,[4]; [17],38%
same,growth inhibition,[4]; at 50.0 µM,-12.7%
same,growth inhibition,[4]; at 100.0 µM,1%
same,growth inhibition,[5]; at 1.2 µM,39%
same,growth inhibition,[5]; at 3.7 µM,23%
same,growth inhibition,[5]; [16],9%
same,growth inhibition,[5]; at 11.0 µM,35%
same,growth inhibition,[5]; at 33.0 µM,31%
same,growth inhibition,[5]; [17],97% (active)
same,growth inhibition,[5]; at 50.0 µM,15.3%
same,growth inhibition,[5]; at 100.0 µM,30%
same,growth inhibition,[6]; at 1.2 µM,-1%
same,growth inhibition,[6]; at 3.7 µM,3%
same,growth inhibition,[6]; at 11.0 µM,3%
same,growth inhibition,[6]; at 33.0 µM,3%
same,growth inhibition,[6]; at 100.0 µM,-12%
same,growth inhibition,[7]; [16],-21%
same,growth inhibition,[7]; [17],15%
same,growth inhibition,[7]; at 50.0 µM,28.2%
same,growth inhibition,[8]; at 1.2 µM,-4%
same,growth inhibition,[8]; at 3.7 µM,-3%
same,growth inhibition,[8]; at 11.0 µM,-14%
same,growth inhibition,[8]; at 33.0 µM,-16%
same,growth inhibition,[8]; at 100.0 µM,-29%
same,growth inhibition,[9]; [16],-9%
same,growth inhibition,[9]; [17],30%
same,growth inhibition,[9]; at 50.0 µM,0.35%
same,growth inhibition,[10]; at 1.2 µM,-47%
same,growth inhibition,[10]; at 3.7 µM,-38%
same,growth inhibition,[10]; [16],-7%
same,growth inhibition,[10]; at 11.0 µM,-48%
same,growth inhibition,[10]; at 33.0 µM,-67%
same,growth inhibition,[10]; [17],1%
same,growth inhibition,[10]; at 50.0 µM,22.8%
same,growth inhibition,[10]; at 100.0 µM,-81%
same,growth inhibition,[11]; at 1.2 µM,-12%
same,growth inhibition,[11]; at 3.7 µM,-12%
same,growth inhibition,[11]; at 11.0 µM,-13%
same,growth inhibition,[11]; at 33.0 µM,-7%
same,growth inhibition,[11]; at 100.0 µM,-6%
same,growth inhibition,[12]; at 1.2 µM,5%
same,growth inhibition,[12]; at 3.7 µM,-6%
same,growth inhibition,[12]; at 11.0 µM,3%
same,growth inhibition,[12]; at 33.0 µM,0%
same,growth inhibition,[12]; at 100.0 µM,-3%
same,growth inhibition,[13]; at 1.2 µM,8%
same,growth inhibition,[13]; at 3.7 µM,18%
same,growth inhibition,[13]; at 11.0 µM,11%
same,growth inhibition,[13]; at 33.0 µM,42%
same,growth inhibition,[13]; at 100.0 µM,19%
same,growth inhibition,[14]; [16],14%
same,growth inhibition,[14]; [17],96% (active)
same,growth inhibition,[14]; at 50.0 µM,-4.9%
same,growth inhibition,[15]; at 1.2 µM,-13%
same,growth inhibition,[15]; at 3.7 µM,-4%
same,growth inhibition,[15]; at 11.0 µM,-26%
same,growth inhibition,[15]; at 33.0 µM,-27%
same,growth inhibition,[15]; at 100.0 µM,-30%
S=c1nc(Cl)cc2[nH]c(Cl)cn12,growth inhibition,[1]; at 1.2 µM,2%
same,growth inhibition,[1]; at 3.7 µM,6%
same,growth inhibition,[1]; at 11.0 µM,14%
same,growth inhibition,[1]; at 33.0 µM,43%
same,growth inhibition,[1]; at 100.0 µM,93% (active)
same,growth inhibition,[2]; at 1.2 µM,-3%
same,growth inhibition,[2]; at 3.7 µM,-3%
same,growth inhibition,[2]; at 11.0 µM,-2%
same,growth inhibition,[2]; at 33.0 µM,13%
same,growth inhibition,[2]; at 100.0 µM,42%
same,growth inhibition,[3]; at 1.2 µM,4%
same,growth inhibition,[3]; at 3.7 µM,18%
same,growth inhibition,[3]; at 11.0 µM,44%
same,growth inhibition,[3]; at 33.0 µM,89% (active)
same,growth inhibition,[3]; at 100.0 µM,98% (active)
same,growth inhibition,[4]; at 1.2 µM,7%
same,growth inhibition,[4]; at 3.7 µM,9%
same,growth inhibition,[4]; [16],-132%
same,growth inhibition,[4]; at 11.0 µM,27%
same,growth inhibition,[4]; at 33.0 µM,73% (active)
same,growth inhibition,[4]; [17],75% (active)
same,growth inhibition,[4]; at 50.0 µM,78.8% (active)
same,growth inhibition,[4]; at 100.0 µM,98% (active)
same,growth inhibition,[5]; at 1.2 µM,3%
same,growth inhibition,[5]; at 3.7 µM,4%
same,growth inhibition,[5]; [16],-46%
same,growth inhibition,[5]; at 11.0 µM,13%
same,growth inhibition,[5]; at 33.0 µM,24%
same,growth inhibition,[5]; [17],-8%
same,growth inhibition,[5]; at 50.0 µM,82.5% (active)
same,growth inhibition,[5]; at 100.0 µM,80% (active)
same,growth inhibition,[6]; at 1.2 µM,1%
same,growth inhibition,[6]; at 3.7 µM,-1%
same,growth inhibition,[6]; at 11.0 µM,10%
same,growth inhibition,[6]; at 33.0 µM,20%
same,growth inhibition,[6]; at 100.0 µM,59%
same,growth inhibition,[7]; [16],-61%
same,growth inhibition,[7]; [17],3%
same,growth inhibition,[7]; at 50.0 µM,47.4%
same,growth inhibition,[8]; at 1.2 µM,1%
same,growth inhibition,[8]; at 3.7 µM,-1%
same,growth inhibition,[8]; at 11.0 µM,3%
same,growth inhibition,[8]; at 33.0 µM,3%
same,growth inhibition,[8]; at 100.0 µM,60%
same,growth inhibition,[9]; [16],-57%
same,growth inhibition,[9]; [17],-39%
same,growth inhibition,[9]; at 50.0 µM,76.6% (active)
same,growth inhibition,[10]; at 1.2 µM,-4%
same,growth inhibition,[10]; at 3.7 µM,-3%
same,growth inhibition,[10]; [16],-30%
same,growth inhibition,[10]; at 11.0 µM,9%
same,growth inhibition,[10]; at 33.0 µM,30%
same,growth inhibition,[10]; [17],44%
same,growth inhibition,[10]; at 50.0 µM,78.5% (active)
same,growth inhibition,[10]; at 100.0 µM,94% (active)
same,growth inhibition,[11]; at 1.2 µM,2%
same,growth inhibition,[11]; at 3.7 µM,3%
same,growth inhibition,[11]; at 11.0 µM,5%
same,growth inhibition,[11]; at 33.0 µM,11%
same,growth inhibition,[11]; at 100.0 µM,83% (active)
same,growth inhibition,[12]; at 1.2 µM,8%
same,growth inhibition,[12]; at 3.7 µM,1%
same,growth inhibition,[12]; at 11.0 µM,5%
same,growth inhibition,[12]; at 33.0 µM,19%
same,growth inhibition,[12]; at 100.0 µM,90% (active)
same,growth inhibition,[13]; at 1.2 µM,3%
same,growth inhibition,[13]; at 3.7 µM,3%
same,growth inhibition,[13]; at 11.0 µM,15%
same,growth inhibition,[13]; at 33.0 µM,42%
same,growth inhibition,[13]; at 100.0 µM,99% (active)
same,growth inhibition,[14]; [16],-117%
same,growth inhibition,[14]; [17],10%
same,growth inhibition,[14]; at 50.0 µM,96.5% (active)
same,growth inhibition,[15]; at 1.2 µM,1%
same,growth inhibition,[15]; at 3.7 µM,3%
same,growth inhibition,[15]; at 11.0 µM,14%
same,growth inhibition,[15]; at 33.0 µM,44%
same,growth inhibition,[15]; at 100.0 µM,96% (active)
